Experimental data published in PubChem BioAssay AID641 (Vanderbilt High Throughput Screening Facility, 2007).
Out of some 58,000 compounds screened, about 3,400 (5.9%) were called active. The entries come from a sample that favours actives as a whole. Values without a mark were called inactive.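 Rule for the calls: active = luminescence count or its row- and column-corrected plate score outside the 99.7% band of the plate's sample wells, on either side; inactive = the rest.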

These molecules were tested against D(1A) dopamine receptor (Homo sapiens) (UniProt P21728) (assay: D1 CRE-luciferase signal change, two-sided – cell-based, HEK293 D1, dopamine EC30, D1 allosteric modulator project, primary screen (AID 641)). Conditions: dopamine EC30 potentiation, at 10 µM, actives deviate in either direction.
D(1A) dopamine receptor (Homo sapiens), sequence (P21728 whole entry, looked up): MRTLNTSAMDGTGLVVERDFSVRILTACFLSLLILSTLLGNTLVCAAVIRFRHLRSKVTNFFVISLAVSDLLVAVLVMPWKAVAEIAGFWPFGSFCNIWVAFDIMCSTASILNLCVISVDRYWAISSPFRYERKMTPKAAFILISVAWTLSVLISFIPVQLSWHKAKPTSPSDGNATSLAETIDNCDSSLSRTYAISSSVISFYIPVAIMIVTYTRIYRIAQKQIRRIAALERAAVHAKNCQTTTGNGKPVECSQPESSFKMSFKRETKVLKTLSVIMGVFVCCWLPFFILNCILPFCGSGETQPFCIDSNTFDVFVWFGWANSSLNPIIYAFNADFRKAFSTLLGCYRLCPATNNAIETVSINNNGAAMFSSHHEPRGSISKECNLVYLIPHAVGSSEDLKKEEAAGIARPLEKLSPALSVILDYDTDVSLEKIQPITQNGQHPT
`NC(=O)C1CC=CCC1C(=O)OCC(Cl)=C(Cl)Cl` (configuration not stated) was tested, and the B-score was -0.419.
Work on `CN1C(C)(C)CC(NC(=O)CCC(=O)NC2CC(C)(C)N(C)C(C)(C)C2)CC1(C)C` yielded a B-score of 0.00629.
Molecule `CCSC(C)CC1C/C(=N/O)c2c(C)noc2C1` (configuration not stated) has a B-score of 3.09.
Work on `COc1ccc(CCNC(=O)c2cc(-c3ccc4c(c3)OCO4)on2)cc1OC` yielded a B-score of 0.448.
For `O=C(NCc1ccc2c(c1)OCO2)C1CCCN(S(=O)(=O)c2cccs2)C1` (configuration not stated), the B-score was -0.0139.
For `O=C(CN1CCOCC1)Nc1c(-c2ccccc2)c2cc(Br)ccc2[nH]c1=O`, the B-score was 2.41.
For `COc1cccc(C2/C(=C(/O)c3ccncc3)C(=O)C(=O)N2CCCN(C)C)c1` (configuration not stated), the B-score was -3.02 (active).
Molecule `COc1ccc(C(=O)Nc2nncs2)c(OC)c1` has a B-score of -0.602.
`COc1ccc(NS(=O)(=O)c2ccc(NC(C)=O)cc2)cc1OC` showed a B-score of -0.458.
Molecule `COc1ccc(S(=O)(=O)N2CCCCC2)cc1Br` has a B-score of -1.56.
`COc1cc(-n2c(C)nc3cc(C(=O)NCc4ccco4)ccc32)cc(OC)c1OC` gave a B-score of 0.213.
Work on `Cc1cccn2c(=O)c3cc(C(=O)NCc4ccccn4)n(C)c3nc12` yielded a B-score of 0.762.
Molecule `O=C(CCCCn1c(=O)[nH]c2ccccc2c1=O)NCc1ccc2c(c1)OCO2` has a B-score of 0.766.
With `COc1ccc2[nH]c(=O)c(CN(CC3CCCO3)C(=O)Nc3ccccc3)cc2c1` (configuration not stated) the B-score was -0.175.
With `COC(=O)C(C)Sc1nc2c(c(=O)n(C)c(=O)n2C)n1Cc1cccc(C)c1` (configuration not stated) the B-score was 0.892.
For `c1ccc(-c2cc(-c3nnc4sc(-c5ccccn5)nn34)[nH]n2)cc1`, the B-score was -0.359.
`CCN(c1ccccc1)S(=O)(=O)c1ccc(N)cc1` was tested, and the B-score was 0.0758.
Molecule `COC(=O)c1ccccc1NC(=O)CSc1ccccn1` has a B-score of 3.05.
`CCCC(=O)N=c1sc2cccc(F)c2n1C` gave a B-score of 0.69.
`c1ccc(-n2ncc(-c3nn[nH]n3)n2)cc1` was tested, and the B-score was -1.26.
`Nc1nc2n(n1)C(c1ccco1)CC(c1ccc(Cl)c(Cl)c1)N2` (configuration not stated) gave a B-score of 0.226.
Molecule `O=C(CCn1c(=O)[nH]c2ccccc2c1=O)NCCCN1CCN(c2cccc(Cl)c2)CC1` has a B-score of -1.82.
With `FC(F)(F)c1cc(-c2ccco2)nc(N2CCOCC2)n1` the B-score was 17 (active).
`COc1ccc(-c2noc(-c3cccc(OC)c3OC)n2)cc1OC` gave a B-score of -0.715.
In the case of `COc1ccc(OC)c(N=Cc2c(O)[nH]c3ccccc23)c1`, the B-score is reported as 1.65.
With `O=c1c2c(nc3n1CCCCC3)sc1c(O)cccc12` the B-score was -6.41 (active).
Work on `CCOC(=O)N1CCN(C(=O)CN(c2ccc(C)c(C)c2)S(=O)(=O)c2ccccc2)CC1` yielded a B-score of -0.0191.
`COc1ccc(C2/C(=C(/O)c3ccccc3)C(=O)C(=O)N2c2ncccn2)cc1OC` (configuration not stated) was tested, and the B-score was -0.0203.
With `CCOC(=O)c1c(NC(=O)CSc2nnc(C)c(=O)[nH]2)sc2c1CCC2` the B-score was 1.36.
Molecule `CC(=O)c1cccc(NC(=O)c2ccncc2)c1` has a B-score of -0.215.
`Cc1cccc(NC(=O)c2ccc3ccccc3n2)n1` gave a B-score of 0.542.
Molecule `CC(=O)NCC(=O)N(C)C(C(=O)Nc1ccc2c(c1)OCCO2)c1ccccc1` (configuration not stated) has a B-score of 1.86.
With `CCn1c(=N)c(S(=O)(=O)c2ccc(F)cc2)cc2c(=O)n3ccccc3nc21` the B-score was 4.93 (active).
In the case of `CS(=O)(=O)N(C(=O)NC(=O)NC1CCS(=O)(=O)C1)C1CCCCC1` (configuration not stated), the B-score is reported as -3.24 (active).
For `CCN(Cc1nc2ccccc2c(=O)[nH]1)Cc1cc(=O)oc2cc(C)c(C)cc12`, the B-score was -2.91 (active).
`CCOC(=O)N1CCC(NC(=O)COc2cc(=O)n(C)c3ccccc23)CC1` was tested, and the B-score was 0.112.
With `CN(C)c1nc(N)nc(CSc2nnnn2-c2cccc3ccccc23)n1` the B-score was 7.63 (active).
In the case of `COC(=O)[C@H](C(C)C)n1c(C)c(C(C)=O)c(C(C)=O)c1C`, the B-score is reported as 4.12 (active).
With `CCOC(=O)[C@H]1CCC[C@@H](NS(=O)(=O)c2ccc(NC(C)=O)cc2)C1` the B-score was -0.0967.
Molecule `O=C(CSc1nc(-c2ccco2)cc(C(F)(F)F)n1)N1CCc2ccccc2C1` has a B-score of 0.312.
`Cc1ccc(C(c2sc3nc(C)nn3c2O)N2CCN(c3ccccc3)CC2)cc1` (configuration not stated) was tested, and the B-score was -3.44 (active).
Work on `CCOC(=O)c1ccc(N2C(=O)CC(N3CCC(C(=O)OCC)CC3)C2=O)cc1` (configuration not stated) yielded a B-score of -0.257.
